A short description of assay [1]: qHTS assay to test for compound auto fluorescence at 535 nm (green) in HEK293 cells (AID 720680). Background: In qHTS, concentration-response curves come from the screen itself.
Assay [2] is described as follows: qHTS assay to test for compound auto fluorescence at 460 nm (blue) in HEK293 cell free culture (AID 720681). A digest of the protocol:
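Test compounds were pinned into cell-free culture medium (DMEM with 10% FBS) and fluorescence was read directly at Ex/Em 405/460 nm. Signals were expressed as fluorescence equivalents of triamterene, with DMSO vehicle as control.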

A short description of assay [3]: qHTS assay to test for compound auto fluorescence at 535 nm (green) in HEK293 cell free culture (AID 720682). A digest of the protocol:
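No cells present: wells hold DMEM supplemented with 10% FBS, into which compound or vehicle is pinned. Green emission is then recorded (485 nm excitation, 535 nm emission) and scaled to fluorescein.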

Assay [4] in a line: qHTS assay to test for compound auto fluorescence at 590 nm (red) in HEK293 cell free culture (AID 720683). Put shortly:
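Tox21 10K library compounds were pinned into cell-free DMEM with 10% FBS and fluorescence was read at excitation 540 nm. Activity is expressed as Rose Bengal sodium equivalency.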

Assay [5] in a line: qHTS assay to test for compound auto fluorescence at 590 nm (red) in HepG2 cell free culture (AID 720684). A digest of the protocol: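 Red fluorescence (540 nm excitation, 590 nm emission) was measured after compound transfer into cell-free MEM supplemented with 10% FBS. Values are equivalencies against Rose Bengal sodium.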
A short description of assay [6]: qHTS assay to test for compound auto fluorescence at 460 nm (blue) in HepG2 cell free culture (AID 720685). A digest of the protocol:
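Compound (23 nL) or DMSO pinned into cell-free MEM with 10% FBS; blue fluorescence read at 405/460 nm excitation/emission, expressed as auto-fluorescence equivalency to triamterene.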

Assay [7] can be described thus: qHTS assay to test for compound auto fluorescence at 535 nm (green) in HepG2 cell free culture (AID 720686).
A short description of assay [8]: qHTS assay to test for compound auto fluorescence at 460 nm (blue) in HepG2 cells (AID 720687). Put shortly: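 Cells (2,000/well in MEM with 10% FBS) attached overnight at 37 C, then were exposed to compound or DMSO for 1 hr at 37 C, 5% CO2. Fluorescence read at Ex/Em 405/460 nm, expressed as triamterene-equivalent signal.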
For assay [9], the target named is Glucocorticoid receptor (Homo sapiens) (UniProt P04150). Kind of assay: qHTS assay to identify small molecule agonists of the glucocorticoid receptor (GR) signaling pathway (AID 720691; active means well fitted activation curve with a large enough effect in the signal ratio in the repeat runs, not every such curve was filed as active; the % refers to the signal ratio). As to conditions: GR-bla HeLa, beta-lactamase reporter ratio, 18 h; activation: at 62.4 µM (top of the series). Put shortly: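 Agonist mode in a HeLa line carrying a GRE-controlled beta-lactamase reporter. Compounds act for 18 h at 37 C before a 2 h room-temperature FRET substrate step and fluorescence reading.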
Glucocorticoid receptor (Homo sapiens), sequence (P04150 whole entry, looked up): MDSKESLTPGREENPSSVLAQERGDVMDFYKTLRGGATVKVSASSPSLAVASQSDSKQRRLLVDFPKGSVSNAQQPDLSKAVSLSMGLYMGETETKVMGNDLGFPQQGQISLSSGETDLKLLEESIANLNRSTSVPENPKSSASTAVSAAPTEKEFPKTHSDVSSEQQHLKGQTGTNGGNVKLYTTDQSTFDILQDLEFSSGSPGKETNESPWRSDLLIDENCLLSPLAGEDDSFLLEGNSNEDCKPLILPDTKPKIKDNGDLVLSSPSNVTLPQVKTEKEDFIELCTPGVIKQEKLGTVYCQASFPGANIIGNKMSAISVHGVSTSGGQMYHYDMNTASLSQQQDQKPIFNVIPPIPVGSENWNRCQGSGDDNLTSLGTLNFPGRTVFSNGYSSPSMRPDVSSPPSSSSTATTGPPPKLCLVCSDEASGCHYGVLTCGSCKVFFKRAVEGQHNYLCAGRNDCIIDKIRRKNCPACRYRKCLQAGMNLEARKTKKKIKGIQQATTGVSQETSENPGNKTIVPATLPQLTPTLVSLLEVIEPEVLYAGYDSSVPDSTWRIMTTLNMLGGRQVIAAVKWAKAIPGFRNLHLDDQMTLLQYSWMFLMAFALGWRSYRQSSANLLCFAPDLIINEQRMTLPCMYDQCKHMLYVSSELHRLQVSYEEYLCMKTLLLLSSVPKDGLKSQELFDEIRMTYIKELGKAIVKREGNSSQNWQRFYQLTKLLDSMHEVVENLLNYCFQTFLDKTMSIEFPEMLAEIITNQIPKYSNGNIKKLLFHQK

Assay [10] shares this target. Kind of assay: qHTS assay to identify small molecule antagonists of the glucocorticoid receptor (GR) signaling pathway (AID 720692; active means well fitted inhibition curve with a large enough effect in the signal ratio in the repeat runs, not every such curve was filed as active; the % refers to the signal ratio). A digest of the protocol:
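Cells plated, rested 4 h at 37 C/5% CO2; compounds in DMSO pin-transferred; dexamethasone added to 5 nM final; 18 h at 37 C; B/G FRET substrate added, 2 h room temperature; fluorescence measured.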

Assay [11] can be described thus: qHTS assay to identify small molecule antagonists of the glucocorticoid receptor (GR) signaling pathway - cell viability counter screen (AID 720693). Further: nearly all actives have a fitted effect of over 55% in size.
The nature of assay [12]: qHTS assay for identifying genotoxic compounds that show differential cytotoxicity against isogenic chicken DT40 cell lines with known DNA damage response pathways - Rad54/Ku70 mutant cell line (AID 743015). Further: nearly all actives have a fitted effect of over 60% in size.
A short description of assay [13]: qHTS assay to identify small molecule antagonists of the androgen receptor (AR) signaling pathway - cell viability counter screen (AID 743033; further: nearly all actives have a fitted effect of over 45% in size).
Assay [14] in a line: qHTS assay to identify small molecule antagonists of the androgen receptor (AR) signaling pathway using the MDA cell line - cell viability counter screen (AID 743041; further: nearly all actives have a fitted effect of over 45% in size). A digest of the protocol: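 MDA-kb2 AR-luc human breast carcinoma cells (MMTV-luciferase, AR/GR responsive) were treated with compounds plus R1881 agonist for 16 h at 37 °C. Viability was read as CellTiter-Fluor fluorescence in the same wells as the reporter assay.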

The nature of assay [15]: qHTS assay for identifying genotoxic compounds that show differential cytotoxicity against isogenic chicken DT40 cell lines with known DNA damage response pathways - wild type cell line (AID 743012). Further: nearly all actives have a fitted effect of over 60% in size. Further: potency means the concentration at half of the fitted maximal effect. A digest of the protocol: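 Cells (DT40 wild type, 300/well) are treated with DMSO-dissolved compounds after a ~0.5 h pre-incubation and kept 40 h at 37 C/5% CO2. Viability is then measured by CellTiter-Glo luminescence following 30 min at room temperature.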

A short description of assay [16]: qHTS assay for identifying genotoxic compounds that show differential cytotoxicity against isogenic chicken DT40 cell lines with known DNA damage response pathways - Rev3 mutant cell line (AID 743014). Further: nearly all actives have a fitted effect of over 55% in size. Further: potency means the concentration at half of the fitted maximal effect.
In assay [17] the target is Androgen receptor (Homo sapiens) (UniProt P10275). The assay can be described thus: qHTS assay to identify small molecule antagonists of the androgen receptor (AR) signaling pathway (AID 743035; active means well fitted inhibition curve with a large enough effect in the signal ratio in the repeat runs, not every such curve was filed as active; the % refers to the signal ratio). A digest of the protocol:
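Antagonism is scored as loss of R1881-driven beta-lactamase reporter expression in HEK293 cells carrying the reporter under a UAS element, after 16 h co-treatment at 37C and a 2 h room-temperature FRET substrate read.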

Assay [18] has the same target. Kind of assay: qHTS assay to identify small molecule agonists of the androgen receptor (AR) signaling pathway (AID 743036; active means well fitted activation curve with a large enough effect in the signal ratio in the repeat runs, with a control signal flat, not every such curve was filed as active; the % refers to the signal ratio). A digest of the protocol:
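Quantitative HTS of the Tox21 10K library in HEK293 cells bearing a stably integrated UAS-controlled beta-lactamase reporter. Compound exposure lasted 16 h at 37C. Reporter activity was detected by FRET substrate fluorescence after 2 h at room temperature.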

The target is the same in assay [19]. The assay can be described thus: qHTS assay to identify small molecule agonists of the androgen receptor (AR) signaling pathway using the MDA cell line (AID 743040; further: nearly all actives have a fitted effect of over 20% in size). A digest of the protocol: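 MDA-kb2 breast carcinoma cells stably carrying an MMTV-driven luciferase reporter (AR- and GR-responsive) were seeded and held 5 h at 37C, 0% CO2, then exposed to compounds in DMSO for 16 h. Luminescence was read 30 min after ONE-Glo addition.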

For assay [20] the target is unchanged. The assay can be described thus: qHTS assay to identify small molecule antagonists of the androgen receptor (AR) signaling pathway using the MDA cell line (AID 743042; further: nearly all actives have a fitted effect of over 55% in size). A digest of the protocol: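 MDA-kb2 cells (human breast carcinoma, stably carrying an MMTV-luciferase reporter responsive to AR and GR) were plated at 3,000 cells/well and preincubated 5 hr at 37C, then given compound plus R1881 agonist for 16 h. ONE-Glo luminescence was read.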

Values without a mark were called inactive. Records with an inconclusive call do not appear. Activity calls are given as the source filed them. Unless noted, the call rests on the fitted dose curve; in most records, active means well fitted curve in the direction sought with a large enough effect in the repeat runs; inconclusive means weak or mixed curves; inactive means no such curve, though single readings can be large; an effect the other way counts as inactive or inconclusive.

Data on 15 compounds can be found in PubChem BioAssay (Tox21).
On the % scale 0 is the no-effect control and ±100 the full control effect.

Androgen receptor (Homo sapiens), sequence (P10275 whole entry, looked up): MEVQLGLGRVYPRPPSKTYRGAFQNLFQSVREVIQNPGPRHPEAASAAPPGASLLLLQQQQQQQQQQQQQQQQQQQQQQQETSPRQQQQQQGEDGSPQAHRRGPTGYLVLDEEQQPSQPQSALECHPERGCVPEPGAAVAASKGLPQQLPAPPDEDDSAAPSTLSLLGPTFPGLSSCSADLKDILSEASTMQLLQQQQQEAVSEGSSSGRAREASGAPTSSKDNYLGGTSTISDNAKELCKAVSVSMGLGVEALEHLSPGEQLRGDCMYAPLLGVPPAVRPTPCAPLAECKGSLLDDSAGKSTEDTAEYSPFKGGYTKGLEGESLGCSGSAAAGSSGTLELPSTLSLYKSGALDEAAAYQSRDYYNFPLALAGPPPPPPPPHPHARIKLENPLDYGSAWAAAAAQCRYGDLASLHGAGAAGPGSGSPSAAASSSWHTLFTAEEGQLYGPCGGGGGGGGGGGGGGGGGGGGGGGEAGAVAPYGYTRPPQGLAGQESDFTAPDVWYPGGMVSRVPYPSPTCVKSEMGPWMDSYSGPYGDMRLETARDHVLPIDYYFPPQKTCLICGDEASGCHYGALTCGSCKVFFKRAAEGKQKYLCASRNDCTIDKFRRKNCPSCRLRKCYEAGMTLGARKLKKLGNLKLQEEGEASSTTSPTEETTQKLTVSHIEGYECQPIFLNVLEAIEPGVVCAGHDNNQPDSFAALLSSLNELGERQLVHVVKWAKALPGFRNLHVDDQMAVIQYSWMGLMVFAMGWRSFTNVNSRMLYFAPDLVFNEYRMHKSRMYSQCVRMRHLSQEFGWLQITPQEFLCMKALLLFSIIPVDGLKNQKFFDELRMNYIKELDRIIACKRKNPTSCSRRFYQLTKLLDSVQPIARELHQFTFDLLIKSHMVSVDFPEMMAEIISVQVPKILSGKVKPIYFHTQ

As to `Cc1cccc(Cc2cnc[nH]2)c1C`, the call in assay [1], in [3], in [4] and in assay [5] was inactive. Further, the Potency result in assay [2], in assay [6], in [7], in assay [8], in assay [9] and in assay [10] was “inactive” in each case. In addition, the Potency entry in assay [11], in [12], in assay [13] and in [14] was “inactive” throughout.

Consider `c1ccc2nc(N3CCNCC3)ccc2c1`, for which the call in [1], in [3], in [4] and in assay [5] was inactive. Further, the Potency result in [2], in assay [6], in assay [7], in assay [8], in assay [9] and in assay [10] was “inactive” each time. The Potency result in assay [11] and in [14] was “inactive” in each case. In [15], the Potency is 29.8 µM (active).

On to `COc1nc(C)nc(NC(=O)NS(=O)(=O)c2ccccc2Cl)n1`, for which the call in [1], in [3], in assay [4] and in assay [5] was inactive. Moreover, the Potency entry in assay [2], in assay [6], in [7], in [8], in [9] and in assay [10] was “inactive” each time. In addition, the Potency entry in assay [11], in assay [15], in assay [16], in assay [12], in assay [13] and in assay [14] was “inactive” each time.

As for `S=C=Nc1ccccc1`, the call in [1], in assay [3], in [4], in assay [5], in [18] and in [19] was inactive. Further, the Potency result in assay [2], in [6], in [7], in assay [8], in [9] and in [10] was “inactive” throughout. For the same compound, the Potency entry in assay [11], in assay [15], in assay [16], in assay [12], in assay [13] and in assay [17] was “inactive” throughout. Moreover, the Potency result in assay [20] is “inactive”.

Consider `Oc1cccc(Cl)c1Cl`, for which the result in assay [1], in assay [3], in assay [4] and in [5] was inactive. Moreover, the Potency result in assay [2], in assay [6], in assay [7], in assay [8], in assay [9] and in assay [10] was “inactive” each time. Further, the Potency result in assay [11], in assay [15], in [12] and in assay [13] was “inactive” throughout.

Take `O=c1c2ccccc2c(=O)c2c1cc(Cl)c1[nH]c3c([nH]c12)c(Cl)cc1c(=O)c2ccccc2c(=O)c13`: the compound was called inactive in assay [1], in [3], in assay [4] and in assay [5]. Also, the Potency result in assay [2], in assay [6], in [7], in assay [8], in assay [9] and in assay [10] was “inactive” throughout. For the same compound, the Potency result in assay [11], in assay [15], in assay [16], in [12], in assay [13] and in [14] was “inactive” in each case.

On to `Cc1c([N+](=O)[O-])c(C)c([N+](=O)[O-])c(C(C)(C)C)c1[N+](=O)[O-]`, for which the compound was classed as inactive in assay [1], in assay [3], in [4] and in [5]. For the same compound, the Potency result in [2], in [6], in [7], in [8], in assay [9] and in [10] was “inactive” throughout. Moreover, the Potency entry in assay [11] and in assay [14] was “inactive” in each case. The Potency in assay [15] and in assay [16] was 68.6 µM (active) each time.

On to `CC(C)Br`, for which the compound was called inactive in assay [1], in assay [3], in assay [4] and in [5]. Besides, the Potency result in [2], in assay [6], in [7], in assay [8], in assay [9] and in assay [10] was “inactive” each time. For the same compound, the Potency result in assay [11], in [15], in assay [16], in assay [13] and in assay [14] was “inactive” in each case.

As for `COCCC#N`, the compound was called inactive in [1], in assay [3], in assay [4] and in assay [5]. In addition, the Potency result in assay [2], in [6], in assay [7], in [8], in [9] and in [10] was “inactive” in each case. The Potency result in [11], in [15], in [16], in [12] and in assay [13] was “inactive” each time.

`COc1c2c(cc3c1OCO3)CCN(C)C2`: in [1], the fluorescence, % of fluorescein is -0.0183% [at 18.6 µM]. Moreover, the fluorescence, % of fluorescent control in assay [2] was 0.395% [at 18.6 µM]; in assay [4], 0.174% [at 18.6 µM]; in [6] it was -0.0127% [at 18.6 µM]; in assay [8], -0.0807% [at 18.6 µM]. Also, the activity change in assay [3] was -0.0284% [at 18.6 µM]. For the same compound, the fluorescence, % of Rose Bengal in assay [5] was -0.194% [at 18.6 µM]. For the same compound, in [7], the fluorescence, % of fluorescein control was -0.0107% [at 18.6 µM]. In addition, the Potency entry in [9], in assay [10], in [11], in assay [15], in [16] and in assay [14] was “inactive” in each case.

`ClC(Cl)C(Cl)(Cl)Cl`: the compound was called inactive in assay [1], in [3], in assay [4] and in [5]. For the same compound, the Potency result in assay [2], in [6], in assay [7], in assay [8], in assay [9] and in assay [10] was “inactive” each time. The Potency result in [11], in [15], in [16] and in assay [12] was “inactive” throughout.

As for `CCO/N=C(\CC)C1=C(O)CC(c2c(C)cc(C)cc2C)CC1=O` (configuration not stated), the call in assay [1], in assay [3], in assay [4], in assay [5] and in [19] was inactive. Further, the Potency result in assay [2], in assay [6], in assay [7], in [8], in assay [9] and in assay [10] was “inactive” throughout. Further, the Potency entry in [11] and in assay [14] was “inactive” each time. Moreover, the values for the Potency in assay [15] and in [16] were 48.5 µM (active) and 51.4 µM (active), respectively.

For `O=C(Nc1ccc(F)cc1F)c1cccnc1Oc1cccc(C(F)(F)F)c1`, the compound was called inactive in [1], in assay [3], in assay [4] and in assay [5]. Also, the Potency result in assay [2], in assay [6], in assay [7], in assay [8], in [9] and in [10] was “inactive” throughout. In addition, the Potency entry in assay [11], in assay [15], in [16] and in assay [13] was “inactive” each time.

Take `COc1ccc2c3c1O[C@H]1[C@H](O)CC[C@H]4[C@@H](C2)N(C)CC[C@@]341`: the outcome in assay [1], in assay [3], in assay [4] and in assay [5] was inactive. Also, the Potency result in [2], in assay [6], in [7], in assay [8], in [9] and in assay [10] was “inactive” throughout. The Potency result in [11], in assay [15], in assay [16], in assay [12] and in assay [14] was “inactive” each time.

For `CNC(=O)O/N=C(\C)C(C)S(C)(=O)=O` (configuration not stated), the call in assay [1], in [3], in assay [4] and in [5] was inactive. The Potency entry in assay [2], in assay [6], in assay [7], in [8], in assay [9] and in [10] was “inactive” each time. Moreover, the Potency result in [11], in assay [15], in [12] and in assay [13] was “inactive” each time.
